# Measured values from PubChem BioAssay AID372 (MTDP, 2006).
# Screen size: about 100,000 compounds; about 770 (0.77%) were called active. What follows is part of a selection rich in actives, with near analogues and random picks from the rest. Values without a mark were called inactive. No stated cut-off is given here; in the data, active means inhibition above about 50%; inactive means the rest.
# Target: Gag-Pol polyprotein (Human immunodeficiency virus type 1 group M subtype B (isolate HXB2)) (UniProt P04585)
# Experiment: RNase H inhibition, HIV 1 Gag Pol polyprotein, FRET biochemical assay, screening (AID 372)
# Conditions: HIV-1 RT RNase H, FRET RNA/DNA substrate fluorescence; at 10 µM; stronger effect = higher value
row,SMILES,inhibition
1,O=C1N=C(N2CCN(c3ccccc3)CC2)S/C1=C\c1ccc(OCc2ccccc2)cc1,1%
2,O=C1CC(c2ccccc2)CC(O)=C1C=NCCN1CCNCC1 (configuration not stated),0%
3,COc1ccc(C=NN2CCN(Cc3ccccc3Cl)CC2)c(OC)c1,6%
4,N=C1S/C(=C\c2ccc(-c3ccc([N+](=O)[O-])cc3)o2)C(=O)N1c1ccc2c(c1)OCO2,12%
5,COc1ccc2c(c1)-c1c(ssc1=S)C(C)(C)N2C(=O)CN1C(=O)c2ccccc2C1=O,0%
6,CS(=O)(=O)N(CC(=O)NCCSc1ccc(Cl)cc1)c1ccc(Br)cc1,8%
7,COc1ccc(C(=O)CSc2nc3sc(C)c(C)c3c(=O)[nH]2)cc1C,44%
8,O=C1NC(=O)N(Cc2ccco2)C(=O)/C1=C\c1ccc(-c2ccc(Br)cc2)o1,53% (active)
9,COc1ccc(/C=N/n2nnnc2N)cc1Br,30%
10,Cc1ccc(C)n1-c1cccc2cccnc12,67% (active)
11,Cc1cc(-c2ccc(/C=C3/C(=O)NN(c4ccc(F)cc4)C3=O)o2)c([N+](=O)[O-])cc1C,5%
12,Cc1sc(NC(=O)C2CCCCC2)c(C(N)=O)c1C,7%
13,Cc1cc(/C=C2\C(=O)NC(=O)N(c3ccc(Br)cc3)C2=O)c(C)n1-c1cccnc1,2%
14,CCOC(=O)C1=C(C)NC(C)=C(C(=O)OC)C1c1ccc([N+](=O)[O-])cc1 (configuration not stated),16%
15,CCCCCC/C(=N\NC(=O)c1ccncc1)c1ccccc1,5%
16,CCOc1ccccc1N=CC1=C(O)CC(c2ccccc2)CC1=O (configuration not stated),6%
17,COc1ccc(CCNC(=O)COc2ccc(Br)cc2)cc1OC,1%
18,O=C(COc1ccc(Br)cc1Cl)NCCc1ccccc1,16%
19,O=c1c2cc([N+](=O)[O-])ccc2[nH]c2c1[nH]c1ccccc12,33%
20,O=C(/C=C/c1ccccc1F)c1c(-c2ccccc2)c2cc(Cl)ccc2[nH]c1=O,48%
21,C#CCSc1nc(C)cc(C)c1C#N,13%
22,O=C(O)c1c(-c2ccccc2)oc2ccc(OCc3ccccc3)cc12,0%

row,SMILES,inhibition
1,COc1ccc(C(=O)/C=C/c2ccc(NC(=O)c3ccc(I)cc3)cc2)cc1,60% (active)
2,COc1ccccc1CC(=O)Nc1cccc(Br)c1,67% (active)
3,Cc1ccc(-c2nc3ccccc3s2)cc1NC(=O)c1ccc(Cl)c([N+](=O)[O-])c1,3%
4,CCOc1ccc(C(=O)NC(=S)Nc2ccc(-c3nc4ccc(C)cc4o3)cc2)cc1Cl,56% (active)
5,CC1=C(C(=O)Nc2ccc(C)cc2)C(c2ccc(Br)cc2)NC(=S)N1 (configuration not stated),10%
6,COc1ccccc1CC(=O)Nc1nccs1,14%
7,Cc1ccc(CN2CCN(/N=C\c3ccccc3)CC2)cc1,8%
8,COc1cc(C(=S)N2CCCCC2)ccc1O,0%
9,O=C(O)c1ccccc1C(=O)Nc1ccc2c(c1)C(=O)c1ccccc1C2=O,0%
10,CCC(C(=O)N1c2ccccc2C(C)=CC1(C)C)c1ccccc1 (configuration not stated),50% (active)
11,O=C(Nc1ccc(-c2nc3ccccc3o2)c(O)c1)c1ccc(-c2cccc(Cl)c2)o1,10%
12,O=C1NC(=S)S/C1=C/c1cccc(OCc2ccccc2Cl)c1,42%
13,C/C(=N/NC(=O)C1COc2cc3ccccc3cc2O1)c1ccc([N+](=O)[O-])cc1 (configuration not stated),10%
14,Cc1ccc(N2NC(=O)/C(=C/c3ccc(O)c(O)c3)C2=O)cc1C,52% (active)
15,O=C(COC(=O)c1ccc2c(c1)OCCO2)c1ccc(Br)cc1,0%
16,COC(=O)c1ccccc1NC(=O)COc1ccc(Cl)cc1C,4%
17,Cc1ccc(-c2oc3ccccc3c(=O)c2O)cc1,3%
18,COc1cc(NC(=S)NC(=O)c2ccc(Cl)cc2)ccc1NC(=O)c1ccco1,42%
19,CCOC(=O)C1=C(C)N=c2s/c(=C\c3ccc(-c4ccc(Cl)cc4)o3)c(=O)n2C1c1ccc(OC)cc1OC (configuration not stated),51% (active)
20,CCc1ccccc1NC(=O)c1nn2c(c1Cl)NC(c1ccc(C)cc1)CC2C(F)(F)F (configuration not stated),9%
21,Cc1cc([N+](=O)[O-])ccc1NC(=O)c1ccccc1,11%
22,COc1cc(/C=N/n2c(-c3ccc(C)cc3)n[nH]c2=S)ccc1O,8%

row,SMILES,inhibition
1,O=C(Nc1c(-c2ccccc2)c2cc(Br)ccc2[nH]c1=O)c1cccc(Cl)c1,23%
2,O=C(COc1ccc(Br)cc1Cl)Nc1ccc2c(c1)OCO2,18%
3,NNC(=O)COc1cccc2ccccc12,1%
4,O=C(N/N=C/c1ccc2ccccc2c1)c1ccc(O)c(O)c1,73% (active)
5,CCOc1ccccc1OCCCOc1c(C)cc(C)cc1Cl,52% (active)
6,CCC(OC(=O)CN1C(=O)C(=O)c2ccccc21)C(=O)Nc1ccc(S(N)(=O)=O)cc1 (configuration not stated),12%
7,COc1cc(/C=C2\SC(=S)NC2=O)cc(Br)c1OC(=O)c1ccccc1,58% (active)
8,Cc1cccc(C)c1OCCOc1ccc(C=C2C(=O)NC(=S)NC2=O)cc1,36%
9,Cc1ccc(S(=O)(=O)c2ccc(C)c(S(N)(=O)=O)c2)cc1S(N)(=O)=O,0%
10,CCOC(=O)C1=C(C)NC2=C(C(=O)CC(c3ccc(OC)cc3)C2)C1c1ccccc1OC(C)C (configuration not stated),1%
11,O=C(Nc1ccc(F)cc1)Nc1nnc(CSCc2ccccc2Cl)s1,23%
12,O=C(Cc1ccccc1)Nc1ccncc1,11%
13,Oc1ccc(N=Cc2ccc(O)c(O)c2)cc1,70% (active)
14,O=C(N/N=C/c1cccc(O)c1O)c1ccc(O)cc1,32%
15,O=C1NC(=S)N(c2ccc(Cl)cc2)C(=O)/C1=C\c1ccc(Cl)s1,8%
16,Cc1ccccc1-n1c(O)c(C=NCc2ccccc2F)c(=O)[nH]c1=O,9%
17,COc1cc(C2C(C(=O)/C=C/c3ccccc3)=C(O)C(=O)N2c2ccccn2)ccc1O (configuration not stated),6%
18,CCN(CC)CCCCCOc1cc(C)cc(C)c1,17%
19,CCOc1ccc(C(=O)Nc2cccc(NC(=O)c3ccccc3)c2)cc1[N+](=O)[O-],0%
20,Cc1ccc(C(=O)Nc2cc(Cl)ccc2C)c(Cl)c1,14%
21,O=C1NC(=O)/C(=C\c2ccc(Cl)cc2Cl)S1,16%
22,Cc1c(N2C(=O)S/C(=C\c3ccc(N(C)C)cc3)C2=O)c(=O)n(-c2ccccc2)n1C,67% (active)

row,SMILES,inhibition
1,Cc1ccc(-c2nc(NC(=O)c3cccc(F)c3)sc2-c2ccccc2)cc1,16%
2,Cc1ccc2nc(-c3ccc(C)c(NC(=S)NC(=O)c4cccc(F)c4)c3)oc2c1,52% (active)
3,Cc1ccccc1C(=O)NC(=S)Nc1cc(-c2nc3ccccc3o2)ccc1Cl,53% (active)
4,COCCCNC(=O)CN(c1ccc(Cl)cc1)S(=O)(=O)c1ccccc1,0%
5,O=C1NC(=O)N(Cc2ccco2)C(=O)/C1=C\c1cn(Cc2ccc(Cl)cc2)c2ccccc12,37%
6,COC(=O)c1c(C)oc2ccc(OS(C)(=O)=O)cc12,0%
7,CC(=O)C1=C(c2ccccc2)S/C(=C2/C(=S)C(C)(C)N(C(C)=O)c3ccc(C)cc32)S1,50% (active)
8,S=C(NCCc1ccccn1)Nc1ccc(Cl)c(Cl)c1,59% (active)
9,Oc1cc(-c2ccccc2)c2c(c1)C1CCCCC1(N1CCOCC1)O2 (configuration not stated),0%
10,Cc1ccc(N=C(NO)C(=Nc2ccc(C)c(C)c2)NO)cc1C,23%
11,Cc1cc(OS(C)(=O)=O)c2c(-c3ccccc3)cc(=O)oc2c1,19%
12,COc1ccc2c(c1)-c1c(ssc1=S)C(C)(C)N2C(=O)c1ccc(OC)c(OC)c1,4%
13,COc1ccc(N2CC(C(=O)N/N=C/c3ccc(OC)c(OC)c3)CC2=O)cc1 (configuration not stated),3%
14,CCOC(=O)c1ccc(NC(=O)c2ccc([N+](=O)[O-])o2)cc1,50% (active)
15,O=C(NC(=S)Nc1ccc2oc(-c3cccc(Cl)c3)nc2c1)c1ccc(F)cc1,18%
16,Cc1cccc(NC(=O)c2cc(I)ccc2Cl)n1,0%
17,O=[N+]([O-])c1ccc(/C=C/C=N/Nc2nc(N3CCOCC3)nc(N3CCOCC3)n2)cc1,2%
18,CCOc1ccc(/C=C2/SC(NC(C)=O)=NC2=O)cc1,0%
19,COc1ccc(/C=C(C(=O)O)/C(C)=C/C(=O)O)c(OC)c1,7%
20,C=CCOC(=O)C1=C(C)N(CC)C(=O)NC1c1ccc([N+](=O)[O-])cc1 (configuration not stated),57% (active)
21,COC(=O)c1c(N)sc2c1CCc1ccccc1-2,9%
22,O=C(c1ccccc1)c1cccc(NC(=O)C2CCCCC2)c1,51% (active)

row,SMILES,inhibition
1,O=C(Nc1cnc2ccccc2c1)C1COc2ccccc2O1 (configuration not stated),3%
2,O=Cc1ccc(OCc2ccc([N+](=O)[O-])cc2)cc1,16%
3,Cc1ccc(Cl)cc1NC(=O)/C(C#N)=C\c1ccc(I)o1,9%
4,COc1ccccc1/C=C(\C#N)C(N)=O,0%
5,Cc1ccc2nc(-c3ccc(NC(=O)Cc4ccccc4)cc3)sc2c1,52% (active)
6,C=CCNC(=O)Nc1ccc2nc(-c3ccccc3)c(-c3ccccc3)nc2c1,15%
7,Cc1ccc(S(=O)(=O)N2CCC(CN3C(=O)c4cccc5cccc(c45)C3=O)CC2)cc1,25%
8,Cn1c(O)c(N=NC(=O)C2COc3cc4ccccc4cc3O2)c2ccccc21 (configuration not stated),50% (active)
9,O/N=C1\CCCc2c1nc(-c1ccc(F)cc1)n2O,0%
10,O=C(COc1ccccc1)Nc1ccc(-c2nc3cc(Cl)ccc3o2)cc1,23%
11,Cc1cccc(N2CCN(CN3C(=O)/C(=C/c4ccc(C)o4)SC3=S)CC2)c1,2%
12,COc1ccc(/C=N/Nc2nc(Nc3ccc(F)cc3)nc(N3CCCCC3)n2)cc1,6%
13,COc1ccc(S(=O)(=O)n2nnc3ccccc32)cc1OC,2%
14,CCOC(=O)C(CC)P(=O)(c1ccccc1)c1ccccc1 (configuration not stated),0%
15,Cc1ccc(NCC(=O)N/N=C\c2c(Br)cc(Br)c(O)c2Br)cc1,17%
16,N#C/C(=C/c1ccc(Cl)cc1)C(=O)Nc1ccc(O)cc1,60% (active)
17,CCN(CC)C(=O)c1sc(NC(=O)c2cc(Cl)ccc2OC)c(C#N)c1C,7%
18,NC1=NC(=O)/C(=C/c2cccc(OS(=O)(=O)c3cccc([N+](=O)[O-])c3)c2)S1,3%
19,O=C1NC(=S)NC(=O)C1=Cc1ccc(OCc2cccc3ccccc23)c(Br)c1,54% (active)
